From ChEMBL document CHEMBL1961873, “Compounds: GSK PKIS; Assays: Nanosyn kinase panel” (2012)

Legend:
[1] = test system: Proto-oncogene tyrosine-protein kinase receptor Ret (Homo sapiens), P07949 [Y791F]; details: at 1 µM
[2] = target: Macrophage-stimulating protein receptor (Homo sapiens) (UniProt Q04912); details: at 0.1 µM
[3] = target: Macrophage-stimulating protein receptor (Homo sapiens) (UniProt Q04912); details: at 1 µM
[4] = target: Proto-oncogene tyrosine-protein kinase ROS (Homo sapiens) (UniProt P08922); details: at 0.1 µM
[5] = target: Proto-oncogene tyrosine-protein kinase ROS (Homo sapiens) (UniProt P08922); details: at 1 µM
[6] = target: Proto-oncogene tyrosine-protein kinase Src (Homo sapiens) (UniProt P12931); details: at 0.1 µM
Proto-oncogene tyrosine-protein kinase Src (Homo sapiens), sequence (P12931 2-536 limits assumed): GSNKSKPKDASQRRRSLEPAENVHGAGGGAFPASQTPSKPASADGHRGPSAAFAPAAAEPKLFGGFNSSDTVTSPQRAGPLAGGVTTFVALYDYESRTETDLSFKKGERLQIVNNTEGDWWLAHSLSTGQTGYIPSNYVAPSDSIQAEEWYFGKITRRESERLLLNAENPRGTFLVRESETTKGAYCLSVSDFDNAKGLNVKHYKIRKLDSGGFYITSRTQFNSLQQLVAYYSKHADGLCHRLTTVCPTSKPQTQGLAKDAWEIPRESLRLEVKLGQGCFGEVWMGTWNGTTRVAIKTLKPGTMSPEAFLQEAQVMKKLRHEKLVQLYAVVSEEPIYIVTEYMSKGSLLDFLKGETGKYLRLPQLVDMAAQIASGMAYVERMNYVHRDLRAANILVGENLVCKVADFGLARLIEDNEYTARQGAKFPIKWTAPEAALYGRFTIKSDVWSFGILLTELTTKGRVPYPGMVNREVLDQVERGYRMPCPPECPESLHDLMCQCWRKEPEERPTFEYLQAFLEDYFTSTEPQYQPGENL

[7] = target: Proto-oncogene tyrosine-protein kinase Src (Homo sapiens) (UniProt P12931); details: at 1 µM
[8] = target: Tyrosine-protein kinase Srms (Homo sapiens) (UniProt Q9H3Y6); details: at 0.1 µM
Tyrosine-protein kinase Srms (Homo sapiens), sequence (Q9H3Y6 whole entry): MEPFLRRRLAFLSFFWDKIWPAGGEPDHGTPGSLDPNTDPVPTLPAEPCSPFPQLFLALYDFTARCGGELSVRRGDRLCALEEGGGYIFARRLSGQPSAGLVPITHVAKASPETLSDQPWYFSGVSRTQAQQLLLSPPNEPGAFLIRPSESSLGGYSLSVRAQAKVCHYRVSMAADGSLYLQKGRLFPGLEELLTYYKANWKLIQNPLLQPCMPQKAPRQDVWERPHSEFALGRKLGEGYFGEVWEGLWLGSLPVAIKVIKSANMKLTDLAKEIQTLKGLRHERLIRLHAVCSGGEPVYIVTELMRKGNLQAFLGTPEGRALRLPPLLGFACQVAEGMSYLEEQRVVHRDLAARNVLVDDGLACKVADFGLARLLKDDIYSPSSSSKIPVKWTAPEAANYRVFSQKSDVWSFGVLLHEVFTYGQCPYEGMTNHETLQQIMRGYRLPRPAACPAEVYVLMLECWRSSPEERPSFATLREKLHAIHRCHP

[9] = target: Tyrosine-protein kinase Srms (Homo sapiens) (UniProt Q9H3Y6); details: at 1 µM
[10] = target: Tyrosine-protein kinase SYK (Homo sapiens) (UniProt P43405); details: at 0.1 µM
[11] = target: Tyrosine-protein kinase SYK (Homo sapiens) (UniProt P43405); details: at 1 µM
[12] = target: T1, Tyrosine-protein kinase Tec (Homo sapiens) (UniProt P42680); details: at 0.1 µM
T1 sequence (whole entry): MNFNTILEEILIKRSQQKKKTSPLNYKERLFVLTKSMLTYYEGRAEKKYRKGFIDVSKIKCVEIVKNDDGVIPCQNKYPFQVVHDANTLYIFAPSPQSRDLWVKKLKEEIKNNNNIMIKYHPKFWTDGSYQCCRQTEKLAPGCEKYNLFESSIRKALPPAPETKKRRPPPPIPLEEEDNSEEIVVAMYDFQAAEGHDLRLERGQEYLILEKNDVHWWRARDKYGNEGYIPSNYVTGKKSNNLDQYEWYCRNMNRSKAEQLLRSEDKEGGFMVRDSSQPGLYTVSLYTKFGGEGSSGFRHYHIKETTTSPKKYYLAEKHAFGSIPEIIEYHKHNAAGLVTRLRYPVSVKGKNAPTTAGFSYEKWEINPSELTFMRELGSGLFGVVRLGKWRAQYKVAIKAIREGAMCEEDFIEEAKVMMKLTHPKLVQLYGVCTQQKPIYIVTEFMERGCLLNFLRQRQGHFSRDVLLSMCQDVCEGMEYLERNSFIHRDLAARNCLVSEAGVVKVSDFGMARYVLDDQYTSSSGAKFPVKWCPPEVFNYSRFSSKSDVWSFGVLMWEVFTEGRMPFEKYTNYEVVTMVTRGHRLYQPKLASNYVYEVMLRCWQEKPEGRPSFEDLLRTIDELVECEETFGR

[13] = target: T1, Tyrosine-protein kinase Tec (Homo sapiens); details: at 1 µM
[14] = target: Angiopoietin-1 receptor (Homo sapiens) (UniProt Q02763); details: at 0.1 µM
Angiopoietin-1 receptor (Homo sapiens), sequence (Q02763 whole entry): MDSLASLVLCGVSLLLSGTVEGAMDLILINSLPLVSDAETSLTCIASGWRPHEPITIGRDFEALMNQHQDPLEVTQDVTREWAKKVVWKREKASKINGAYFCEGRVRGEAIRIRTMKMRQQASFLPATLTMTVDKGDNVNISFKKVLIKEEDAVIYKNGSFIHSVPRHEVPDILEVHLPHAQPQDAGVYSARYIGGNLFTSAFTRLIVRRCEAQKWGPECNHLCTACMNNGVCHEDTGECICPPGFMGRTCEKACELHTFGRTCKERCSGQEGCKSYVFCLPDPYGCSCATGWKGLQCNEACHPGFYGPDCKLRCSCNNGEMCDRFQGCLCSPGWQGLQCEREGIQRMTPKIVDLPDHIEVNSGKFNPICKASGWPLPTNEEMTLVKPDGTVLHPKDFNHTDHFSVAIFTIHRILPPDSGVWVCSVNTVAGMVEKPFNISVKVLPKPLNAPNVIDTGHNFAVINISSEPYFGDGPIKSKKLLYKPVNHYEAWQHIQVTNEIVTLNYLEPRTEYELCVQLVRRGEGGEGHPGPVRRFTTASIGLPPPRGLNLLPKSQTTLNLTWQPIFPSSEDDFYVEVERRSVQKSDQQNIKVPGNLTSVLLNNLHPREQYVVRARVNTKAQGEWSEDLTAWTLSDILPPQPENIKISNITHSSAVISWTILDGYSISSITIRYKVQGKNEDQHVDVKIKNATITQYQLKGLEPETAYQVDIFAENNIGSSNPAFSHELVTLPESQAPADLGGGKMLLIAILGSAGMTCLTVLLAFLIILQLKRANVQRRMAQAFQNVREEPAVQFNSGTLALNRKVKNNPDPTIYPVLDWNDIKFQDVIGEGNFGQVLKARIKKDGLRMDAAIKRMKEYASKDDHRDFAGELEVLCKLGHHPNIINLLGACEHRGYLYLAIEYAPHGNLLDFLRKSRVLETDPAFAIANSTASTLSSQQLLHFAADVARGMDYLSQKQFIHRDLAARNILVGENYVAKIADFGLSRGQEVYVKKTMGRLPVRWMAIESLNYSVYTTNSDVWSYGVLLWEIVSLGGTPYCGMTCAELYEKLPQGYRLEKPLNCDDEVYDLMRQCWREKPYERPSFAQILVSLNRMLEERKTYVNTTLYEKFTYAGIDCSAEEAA

[15] = target: Angiopoietin-1 receptor (Homo sapiens) (UniProt Q02763); details: at 1 µM
[16] = target: T2, Non-receptor tyrosine-protein kinase TNK1 (Homo sapiens) (UniProt Q13470); details: at 0.1 µM
T2 sequence (whole entry): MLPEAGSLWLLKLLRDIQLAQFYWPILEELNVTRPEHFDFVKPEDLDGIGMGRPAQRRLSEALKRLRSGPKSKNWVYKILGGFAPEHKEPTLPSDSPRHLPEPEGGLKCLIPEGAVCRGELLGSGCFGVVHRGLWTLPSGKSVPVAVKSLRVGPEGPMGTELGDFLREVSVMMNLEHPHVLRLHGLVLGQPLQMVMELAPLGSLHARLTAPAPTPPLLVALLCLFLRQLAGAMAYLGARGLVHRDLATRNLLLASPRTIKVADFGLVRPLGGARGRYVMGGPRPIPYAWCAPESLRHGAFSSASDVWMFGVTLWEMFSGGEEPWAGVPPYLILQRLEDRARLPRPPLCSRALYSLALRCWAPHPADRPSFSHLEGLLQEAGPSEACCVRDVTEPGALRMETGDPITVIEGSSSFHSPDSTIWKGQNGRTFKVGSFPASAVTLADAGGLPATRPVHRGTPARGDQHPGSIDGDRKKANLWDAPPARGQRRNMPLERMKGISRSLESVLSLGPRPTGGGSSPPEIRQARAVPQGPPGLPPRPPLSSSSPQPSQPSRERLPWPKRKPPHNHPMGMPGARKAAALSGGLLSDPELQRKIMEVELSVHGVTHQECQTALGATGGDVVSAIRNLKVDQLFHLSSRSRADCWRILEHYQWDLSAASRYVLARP

[17] = target: T2, Non-receptor tyrosine-protein kinase TNK1 (Homo sapiens); details: at 1 µM
[18] = target: Activated CDC42 kinase 1 (Homo sapiens) (UniProt Q07912); details: at 0.1 µM
Activated CDC42 kinase 1 (Homo sapiens), sequence (Q07912 whole entry, looked up): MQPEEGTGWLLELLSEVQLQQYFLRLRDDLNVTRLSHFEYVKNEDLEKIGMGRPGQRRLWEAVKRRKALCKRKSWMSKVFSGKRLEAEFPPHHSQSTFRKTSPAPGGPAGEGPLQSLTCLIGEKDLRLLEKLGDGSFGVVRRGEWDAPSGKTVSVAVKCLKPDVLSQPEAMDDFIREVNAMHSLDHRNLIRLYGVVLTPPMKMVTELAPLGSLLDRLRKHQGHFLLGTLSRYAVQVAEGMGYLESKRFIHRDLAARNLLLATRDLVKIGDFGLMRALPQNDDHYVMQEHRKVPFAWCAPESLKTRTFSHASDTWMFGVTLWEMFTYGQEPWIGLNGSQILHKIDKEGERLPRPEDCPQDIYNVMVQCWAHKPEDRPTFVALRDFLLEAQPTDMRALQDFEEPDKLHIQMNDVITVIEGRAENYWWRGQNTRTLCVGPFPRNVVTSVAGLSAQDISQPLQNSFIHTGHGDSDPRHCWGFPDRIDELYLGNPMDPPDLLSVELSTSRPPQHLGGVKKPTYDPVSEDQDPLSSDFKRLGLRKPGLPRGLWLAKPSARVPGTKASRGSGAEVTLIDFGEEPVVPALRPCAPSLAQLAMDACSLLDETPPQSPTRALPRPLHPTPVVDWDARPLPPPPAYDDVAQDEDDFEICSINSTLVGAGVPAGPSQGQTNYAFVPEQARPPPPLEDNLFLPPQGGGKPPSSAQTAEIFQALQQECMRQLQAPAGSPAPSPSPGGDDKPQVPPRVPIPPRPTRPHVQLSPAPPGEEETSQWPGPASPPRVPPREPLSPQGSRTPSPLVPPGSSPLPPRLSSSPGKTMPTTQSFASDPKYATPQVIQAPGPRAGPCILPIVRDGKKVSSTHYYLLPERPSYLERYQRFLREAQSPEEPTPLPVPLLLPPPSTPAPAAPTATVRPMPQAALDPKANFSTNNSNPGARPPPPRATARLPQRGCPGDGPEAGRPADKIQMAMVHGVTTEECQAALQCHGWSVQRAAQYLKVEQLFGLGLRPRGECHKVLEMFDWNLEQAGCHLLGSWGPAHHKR

[19] = target: Activated CDC42 kinase 1 (Homo sapiens) (UniProt Q07912); details: at 1 µM
[20] = target: High affinity nerve growth factor receptor (Homo sapiens) (UniProt P04629); details: at 0.1 µM;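 note: each value is a mean of replicate percent inhibition readings against TRKA kinase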
High affinity nerve growth factor receptor (Homo sapiens), sequence (P04629 33-796 limits assumed): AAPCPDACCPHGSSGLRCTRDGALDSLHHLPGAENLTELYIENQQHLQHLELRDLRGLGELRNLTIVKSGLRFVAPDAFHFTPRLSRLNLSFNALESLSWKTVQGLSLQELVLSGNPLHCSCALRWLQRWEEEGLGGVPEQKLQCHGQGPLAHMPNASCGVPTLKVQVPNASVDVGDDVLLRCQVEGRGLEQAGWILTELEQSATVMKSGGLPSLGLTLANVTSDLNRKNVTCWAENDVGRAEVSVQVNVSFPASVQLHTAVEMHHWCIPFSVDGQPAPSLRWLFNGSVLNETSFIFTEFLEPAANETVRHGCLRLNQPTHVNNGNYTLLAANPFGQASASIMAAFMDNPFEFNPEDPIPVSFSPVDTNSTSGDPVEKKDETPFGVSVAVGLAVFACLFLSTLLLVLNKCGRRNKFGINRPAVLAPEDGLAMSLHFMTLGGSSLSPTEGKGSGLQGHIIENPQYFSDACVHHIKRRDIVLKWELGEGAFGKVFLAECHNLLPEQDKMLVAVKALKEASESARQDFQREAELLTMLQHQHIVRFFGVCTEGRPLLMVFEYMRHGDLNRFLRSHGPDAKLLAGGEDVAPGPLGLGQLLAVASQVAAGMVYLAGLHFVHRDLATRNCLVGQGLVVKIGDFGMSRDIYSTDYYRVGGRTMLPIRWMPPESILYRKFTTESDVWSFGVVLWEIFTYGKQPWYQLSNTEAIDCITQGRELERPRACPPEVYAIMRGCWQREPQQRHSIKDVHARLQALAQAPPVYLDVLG

Proto-oncogene tyrosine-protein kinase receptor Ret (Homo sapiens), P07949 [Y791F], sequence (P07949 whole entry Y791F): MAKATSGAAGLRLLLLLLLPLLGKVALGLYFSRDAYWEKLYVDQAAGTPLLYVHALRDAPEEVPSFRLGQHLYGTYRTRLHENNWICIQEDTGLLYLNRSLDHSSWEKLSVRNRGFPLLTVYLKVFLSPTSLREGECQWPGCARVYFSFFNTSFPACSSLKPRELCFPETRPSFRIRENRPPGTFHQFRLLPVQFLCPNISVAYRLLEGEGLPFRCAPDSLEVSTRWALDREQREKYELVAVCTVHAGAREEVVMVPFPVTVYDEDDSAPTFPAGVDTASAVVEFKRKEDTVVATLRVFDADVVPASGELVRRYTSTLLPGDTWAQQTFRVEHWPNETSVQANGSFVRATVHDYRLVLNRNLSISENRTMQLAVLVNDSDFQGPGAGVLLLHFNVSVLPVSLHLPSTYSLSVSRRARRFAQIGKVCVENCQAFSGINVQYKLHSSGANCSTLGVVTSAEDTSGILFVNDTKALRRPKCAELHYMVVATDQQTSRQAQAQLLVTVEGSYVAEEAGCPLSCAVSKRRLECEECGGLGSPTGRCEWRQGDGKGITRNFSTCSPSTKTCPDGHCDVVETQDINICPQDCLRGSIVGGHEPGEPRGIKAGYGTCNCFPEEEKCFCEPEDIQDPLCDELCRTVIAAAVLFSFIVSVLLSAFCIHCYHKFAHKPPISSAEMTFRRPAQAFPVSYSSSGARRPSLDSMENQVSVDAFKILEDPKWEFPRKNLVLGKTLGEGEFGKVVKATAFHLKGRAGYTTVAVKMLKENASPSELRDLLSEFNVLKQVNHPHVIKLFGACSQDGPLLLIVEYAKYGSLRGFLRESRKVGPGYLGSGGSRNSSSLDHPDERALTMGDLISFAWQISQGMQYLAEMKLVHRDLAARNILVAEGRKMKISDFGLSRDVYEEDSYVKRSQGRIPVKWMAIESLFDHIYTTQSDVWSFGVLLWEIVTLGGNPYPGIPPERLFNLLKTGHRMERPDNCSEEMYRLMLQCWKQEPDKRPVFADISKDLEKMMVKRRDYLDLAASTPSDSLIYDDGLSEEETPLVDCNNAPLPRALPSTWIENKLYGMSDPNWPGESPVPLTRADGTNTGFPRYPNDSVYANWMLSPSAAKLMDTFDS

Structure (SMILES)	inhibition [1]	inhibition [2]	inhibition [3]	inhibition [4]	inhibition [5]	inhibition [6]	inhibition [7]	inhibition [8]	inhibition [9]	inhibition [10]	inhibition [11]	inhibition [12]	inhibition [13]	inhibition [14]	inhibition [15]	inhibition [16]	inhibition [17]	inhibition [18]	inhibition [19]	inhibition [20]
CN(C)c1cc2c(Nc3ccc4nc(Cc5ccccc5)[nH]c4c3)ncnc2cn1	27.9%	7.08%	3.46%	6.18%	11.8%	-0.18%	20.1%	1.22%	8.06%	-5.04%	1.5%	5.94%	11.9%	3.86%	4.47%	6.39%	21%	1.01%	4.65%	4.28%
CS(=O)(=O)CCNCc1ccc(-c2ccc3ncnc(Nc4ccc(OCc5cccc(F)c5)c(C(F)(F)F)c4)c3c2)o1	3.86%	3.73%	5%	6.01%	4.01%	-1.31%	8.28%	-1.21%	-1.42%	-6.45%	1.13%	3.58%	4.26%	4.55%	5.67%	4.87%	10.5%	0.57%	1.13%	1.7%
Cc1nnc(-c2ccc(C)c(-c3ccc(C(=O)Nc4cccc(C#N)c4)cc3)c2)o1	15.7%	1.95%	3.79%	1.81%	1.44%	3.95%	6.82%	-0.52%	0.42%	3.5%	-0.57%	4.05%	3.86%	3.65%	5.45%	-0.4%	5.43%	0.82%	2%	1.28%
CS(=O)(=O)Nc1ccc(N/C=C2\C(=O)Nc3ccccc32)cc1	50%	-3.2%	6.3%	1.48%	6.73%	-2.8%	8.01%	-2.57%	1.32%	-1.22%	-3.83%	-2.97%	0.17%	0.36%	2.36%	-2.85%	6.96%	-0.49%	1.32%	5.97%
COc1cc2ncn(-c3cc(O[C@H](C)c4ccccc4Cl)c(C(N)=O)s3)c2cc1OC	63.8%	14.8%	17.8%	10.7%	36.5%	7.81%	40.7%	2.69%	6.05%	1.76%	-0.3%	5.59%	19.3%	12.7%	41.7%	17.7%	70.8%	6.31%	28.2%	1.31%
COc1cccc(-n2ncc3c(N/N=C/c4cccc(F)c4)ncnc32)c1	19.5%	7.02%	24.4%	3.12%	10.6%	0.4%	57.2%	-0.72%	2.55%	9.4%	-0.87%	-1.33%	2.09%	1.49%	9%	2.13%	2.44%	0.24%	0.25%	3.27%
COc1cc(C)c(NC(=O)CN(C)C)cc1Nc1nc(Nc2cccc(F)c2C(N)=O)c2cc[nH]c2n1	2.8%	3.91%	3.91%	79.7%	86%	11.1%	6.65%	1.04%	1.18%	0.17%	0.44%	1.93%	3.64%	0.55%	0.17%	30.8%	73.4%	1.18%	14%	2.31%
CCn1c(-c2nonc2N)nc2c(C#CC(C)(C)O)nc(CN3CCCC3)cc21	14.5%	27.6%	-5.13%	2.54%	3.85%	0.78%	0.68%	-1.37%	-0.75%	6.45%	-0.03%	-0.24%	1.81%	2.79%	3.96%	-0.12%	-4.05%	-0.98%	-1.32%	-2.07%
COc1ccccc1Nc1ncc(-c2ccccc2)o1	–	6.08%	1.59%	5.04%	11.2%	8.59%	11.2%	-1.24%	2.11%	-1.37%	-4.41%	2.21%	7.28%	0.33%	6.44%	3.82%	13.8%	0.63%	3.33%	1.73%
NC(=O)c1cccc(Nc2nccc(Nc3cccc4[nH]ncc34)n2)c1	79.7%	1.43%	4.78%	21.8%	66%	86.3%	94.9%	8.24%	41.9%	-5.51%	25.4%	17.4%	62.5%	9.12%	47.5%	6.88%	58.3%	5.44%	47.8%	0.29%
Nc1ncnc2occ(-c3ccc(NC(=O)Nc4cc(C(F)(F)F)cc(C(F)(F)F)c4)cc3)c12	75.6%	-3.85%	7.91%	1.98%	15.9%	-4.73%	24.4%	-0.11%	-0.05%	-5.69%	-6.95%	3.65%	6.33%	29.1%	77.5%	4.85%	33.8%	1.04%	1.13%	37.1%
COc1ccc(-c2nn3ncccc3c2-c2ccnc(Nc3ccc(Cl)c(C(F)(F)F)c3)n2)cc1	13.3%	-1.78%	2.44%	2.34%	2.35%	1.05%	9.68%	0.23%	1.79%	-1.43%	-1.11%	1.4%	1.86%	4.94%	4.42%	0.89%	13.3%	0.86%	1.6%	-2.59%
O=C1NC(=O)C(c2ccc(Cl)cc2)=C1Nc1ccc(Cl)c(C(=O)O)c1	-1.73%	-4.02%	2.12%	1.45%	3.13%	0.48%	-1.52%	0.85%	2.75%	-1%	-0.32%	-1.66%	-1.1%	-0.19%	3.01%	-3.22%	0.53%	-0.36%	-0.48%	0.44%
